# tim10-1 inh: growth inhibitors of tim10-1 mutant yeast | S. cerevisiae tim10-1 ts strain growth, BacTiter-Glo, 24 h | inhibition, % at 20 µM | hit rate 2.2% among 330,000;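 active = inhibition of at least 40%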;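 also: mutant grown at 25 °C; 0% = DMSO wells with yeast and 100% = wells holding no yeast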
# NALP1 inh: inhibitors of NALP1 inflammasome in yeast; S. cerevisiae NALP1/ASC/caspase-1 growth, X-gal OD620, 72 h; inhibition, % at 10 µM; hit rate 0.61% among 280,000; AID 2071; in the data active = inhibition mostly above about 24%, no sharp cut-off; inactive = mostly below about 32%
# PfHsp90 yeast 2: inhibits growth of yeast expressing Plasmodium falciparum Hsp90 | S. cerevisiae expressing PfHsp90, BacTiter-Glo ATP, 48 h; yeast lacking PDR1 and PDR3 efflux regulators | inhibition, % at 9.4 µM | hit rate 0.32% among 310,000 | AID 504621;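 active = every replicate shows inhibition above about 80%, whatever the replicate mean, limit read from the data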;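 also: 0% = DMSO neutral controls and 100% = 20 µM radicicol positive controls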
# NALP3 yeast inh: inhibitors of NALP3 inflammasome in yeast. Yeast reconstituted NLRP3/ASC/caspase-1, beta-gal luminescence, 24 h. inhibition, % at 10 µM. hit rate 0.39% among 330,000. AID 2825;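 active = inhibition of 50% or more; inactive = inhibition below 50%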;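 also: plate controls were induced DMSO wells for no effect and uninduced yeast grown without galactose for full effect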
# tim23-1 inh: growth inhibitors of tim23-1 mutant yeast | hit rate 1.3% among 330,000 | inhibition, % at 20 µM | S. cerevisiae tim23-1 growth, BacTiter-Glo luminescence, 24 h;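 active = growth inhibition of the mutant yeast at or above 50%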;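 also: temperature-sensitive mutant grown at 25 °C; plate controls were DMSO-treated mutant yeast for no effect and medium wells lacking yeast for full effect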
# TIM10 inh: growth inhibitors of TIM10 yeast strain; inhibition, % at 10 µM; S. cerevisiae TIM10 strain growth, BacTiter-Glo luminescence, 24 h; hit rate 1.4% among 330,000;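 active = inhibition of 40% or more at the single tested concentration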;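 also: wild-type TIM10 isogenic control strain grown at permissive 25 °C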
# tim10-1 conf: confirmation of tim10-1 mutant yeast growth inhibitors | inhibition, % at 20 µM | shares compounds with tim10-1 inh | hit rate 56% among 7,400 | AID 463213 | S. cerevisiae tim10-1 ts strain growth, BacTiter-Glo, 24 h;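 active = inhibition of yeast growth at or above a set limit in either of two repeat tests at 20 µM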;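 also: tim10-1 mutant grown at permissive 25 °C to find synthetic lethal compounds; 0% = DMSO yeast wells and 100% = medium wells without yeast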
# * = called active by the depositor; / = not tested or not shown. Rows were chosen to be rich in hits. Some 4.2% of all compounds tested hit in one or more screens of this group.
SMILES,tim10-1 inh,NALP1 inh,PfHsp90 yeast 2,NALP3 yeast inh,tim23-1 inh,TIM10 inh,tim10-1 conf
COCCn1c(SCC(=O)NC2(C#N)CCCCC2)nc2ccccc2c1=O,5,/,8,7,7,0,/
Cc1ccc(CN(C)C(=O)c2cccc(S(=O)(=O)N3CCc4ccccc4C3)c2)o1,13,/,7,17,31,5,/
CC(=O)NC(Cc1ccc(C)cc1)C(=O)NC1CCN(C(=O)NCc2ccccc2)CC1 (centres undefined),-26,7,1,8,-1,7,/
S=c1nc[nH]c2c1sc1nc(N3CCOCC3)c3c(c12)CCCC3,43*,23,-59,2,36,23,19
C[n+]1cccc2c(Br)ccc([O-])c21,21,27,-6,15,9,13,/
O=C1CC(C(=O)N2CCc3ccccc32)CN1c1cccc(C(F)(F)F)c1 (centres undefined),8,/,-12,11,2,7,/
Brc1cccc(-c2nnc(SCc3ccon3)n2-c2ccccc2)c1,41*,14,-38,10,45,26,15
COc1c(OC(C)=O)ccc(/C=C/c2ccc3ccccc3n2)c1[N+](=O)[O-],48*,36,-9,16,48,40,32*
O=[N+]([O-])c1ccc2c(c1Nc1ccccc1Cl)=NC1(CCCCC1)N=2,15,-17,/,26,25,12,/
COc1ccc2nc(N3CCC(C)CC3)c(C#N)cc2c1,46*,23,2,5,21,3,9
O=C(Cc1ccc(S(=O)(=O)N2CCOCC2)s1)Nc1ccc2c(c1)CCC2,41*,2,-13,-4,27,31,17
COc1cccc(NC(=O)c2ccccc2Oc2ccccc2)c1,10,15,10,-2,26,12,/
CC(C)c1ccc(NC(=S)Nc2ccc3cn[nH]c3c2)cc1,43*,-3,-18,9,27,28,20
c1ccc2c(c1)OCC(c1csc3ncnc(N4CCCCC4)c13)O2 (centres undefined),41*,36,-6,-29,48,29,24
COc1ccc(C(=O)Oc2cc(N)n(S(=O)(=O)c3ccccc3)n2)cc1,40*,-9,-12,4,19,21,23
CCC(CC)c1nnc(NC(=O)C2CSC3(C)CCC(=O)N23)s1 (centres undefined),19,/,7,11,21,7,/
COC(=O)c1c(-c2ccccc2Cl)noc1/C=C/N(C)C,40*,-1,8,-13,35,27,26
Clc1ccc(-c2nc3cnccn3c2Nc2ccc3c(c2)OCO3)cc1,45*,42,-18,2,49,26,35*
Cc1ccc(Nc2c(-c3ccco3)nc3nc(C)cc(C)n23)cc1,41*,5,23,17,10,17,14
Fc1cccc(NC(=S)Nc2cccc3ccccc23)c1,30,9,12,20,21,22,/
NS(=O)(=O)c1ccc(CNC(=O)c2ccc3c(c2)OCO3)cc1,-13,/,-6,-4,-14,-4,/
CCSc1nnc([C@H](Cc2ccccc2)NC(=O)OC(C)(C)C)o1,25,10,-8,4,14,23,/
CCN(CC)CCNC(=O)c1cc2cc3ccc(OC)cc3nc2o1,0,18,7,6,-5,23,/
Cc1ccc(CN2CCN(/N=C/c3cccs3)CC2)cc1,10,45,15,9,19,8,/
O=C(N/N=C/c1ccc(N2CCCCC2)o1)c1ccccc1[N+](=O)[O-],2,39,-17,-1,13,-4,/
SMILES,tim10-1 inh,NALP1 inh,PfHsp90 yeast 2,NALP3 yeast inh,tim23-1 inh,TIM10 inh,tim10-1 conf
COc1ccc(C(=O)C(CN2CCCC2)c2ccccc2)cc1 (centres undefined),45*,16,0,16,-26,38,43*
N#Cc1ccc(C(=O)NC23CC4CC(CC(C4)C2)C3)cc1,41*,17,-31,25,26,8,4
Cc1ccc(-c2cnc(C3CC3)o2)cc1S(=O)(=O)Nc1ccccc1,41*,-25,-5,-2,39,15,4
COC(CN(C(=O)CCl)C(C(=O)NC1CCCCC1)c1ccc(Cl)cc1)OC (centres undefined),43*,26,22,4,38,34,30
S=C(N/N=C/c1ccccc1Cl)Nc1cccc(Cl)c1Cl,41*,/,-42,32,30,25,16
COc1ccc(CCNS(=O)(=O)c2ccc(OC)cc2)cc1,44*,-3,/,18,41,4,32
COc1ccc(S(=O)(=O)Cc2ccc(C(=O)NC3CCC(C)CC3)o2)cc1 (centres undefined),40*,8,-4,4,23,12,6
O=C(Oc1c(-c2ccccc2)c(=O)n2c3c(cccc13)CC2)c1ccco1,46*,-10,-24,-47,44,35,1
CCOC1(OCC)C(c2ccc(N)cc2)C(C#N)(C#N)C1(OCC)OCC (centres undefined),42*,4,/,-6,44,39,28
COc1ccc(C(C[N+](=O)[O-])c2c(C)[nH]c3ccccc23)cc1OC (centres undefined),35,44,1,28,31,19,/
CCC1CCCCN1c1nc(-c2ccncc2)nc2ccccc12 (centres undefined),50*,0,6,1,43,27,38*
O=C1C(Cl)=C(N2CCN(Cc3ccccc3)CC2)C(=O)N1Cc1ccccc1,44*,2,-4,16,26,28,14
COc1ccc2c(c1)O[C@@H](c1ccc3c(c1)OCO3)[C@H](OC(=O)Nc1cc(OC)c(OC)c(OC)c1)C2=O,/,13,/,/,/,/,/
Cc1nc(N2CCN(C)CC2)c2c(C)c(C(=O)Nc3ccc(C)c(F)c3)sc2n1,8,18,9,21,20,3,/
COc1ccc(/C=C/c2c(-c3ccc(OC)cc3)oc(=O)c3cc(OC)c(OC)cc23)cc1,10,/,2,3,16,4,/
O=C(NCC1CCCO1)c1ccc2c(c1)N(Cc1ccccc1)CCS2 (centres undefined),41*,7,4,4,40,12,14
CCOc1ccccc1C=Nc1ccccc1C(=O)Nc1ccccc1,46*,21,3,13,36,36,29
COc1ccccc1N1CCN(S(=O)(=O)c2ccc3nc(-c4ccccc4)[nH]c3c2)CC1,42*,25,-17,20,37,31,27
CCCc1nnc2c(N(C)S(=O)(=O)c3ccc(C)cc3)nc3ccccc3n12,40*,29,9,-17,16,18,10
COc1cccc(C(=O)NCC(=O)OCC(=O)NC2CCCCC2)c1,-6,/,/,16,-5,-6,/
